“And” between values parts separate entries of the source, which are not always exact repeats. Equal entries are not always repeated. Inconclusive results are not listed. A structure can be active in one record and inactive in another. The source made the active and inactive calls. The calls were made as follows: active = hit-call score of the fitted dose curve at least 0.9, where 1 is the maximum; inconclusive = response in the unintended direction; inactive = score below 0.9.

Usually AC50 stands for the midpoint of the concentration-response curve, whichever way the signal moves.

A short description of one assay: Tanguay_ZF_120hpf_OTIC_legacy: (Legacy) Oregon State University Tanguay Lab 120 Hour Post-fertilization zebrafish Assay for Otic Vesicle Malformation (AID 2283639). An outline of the steps:
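Wild-type zebrafish larvae, whole-embryo exposure from early stage to 120 hpf at 28C. Binary brightfield scoring of otic vesicle morphology, fitted in the positive direction against the DMSO baseline.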
In the case of `COCCO`, the compound was called inactive.
`O=C(O)C1(C(=O)Nc2ccc(Cl)cc2Cl)CC1`: the compound was called inactive.
Regarding `CCCCC(CC)CN1C(=O)C2C3C=CC(C3)C2C1=O` (stereo not drawn), the call was inactive.
Take `CCCCOCCOCCOCc1cc2c(cc1CCC)OCO2`: the result was inactive.
For the compound `CCOC(=O)C(C)Oc1ccc(Oc2nc3ccc(Cl)cc3o2)cc1` (stereo not drawn), the result was inactive.
The same measure, in the same setting: as for `CC(=O)[C@H]1CC[C@H]2[C@@H]3CCC4=CC(=O)CC[C@]4(C)[C@H]3CC[C@]12C`, the entry is “inactive”.
As for `CCSC(=O)N(CC(C)C)CC(C)C`, the result was inactive.
On the same count and under the same terms, to `CCN(Cc1c(F)cccc1Cl)c1c([N+](=O)[O-])cc(C(F)(F)F)cc1[N+](=O)[O-]` belongs “inactive”.
Regarding `CCOC(=O)C(C)Oc1ccc(Oc2cnc3cc(Cl)ccc3n2)cc1` (stereo not drawn), the outcome was inactive.

Another assay can be described thus: Tanguay_ZF_120hpf_PE_legacy: (Legacy) Oregon State University Tanguay Lab 120 Hour Post-fertilization zebrafish Assay for Pericardial Edema (AID 2283640).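 As to AC50: potency for increased incidence of pericardial edema versus DMSO baseline.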 An outline of the steps:
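Zebrafish larvae are exposed from early development to 120 hpf at 28C, with 0.64% DMSO final. Each surviving larva receives a yes/no pericardial edema call by brightfield imaging, analysed relative to the DMSO baseline.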
With `CCN(CC)C(=O)c1cccc(C)c1`, the outcome was inactive.
The same measure, in the same setting: to `N#CSCSc1nc2ccccc2s1` belongs “inactive”; to `COc1c(Cl)ccc(Cl)c1C(=O)O`, “inactive”.
In the case of `O=C(c1ccccc1)C1CCCCC1`, the result was inactive.
On to `CCNc1nc(N)nc(Cl)n1`, for which the compound was called inactive.
For `CC(C)(c1ccc(O)cc1)c1ccc(O)cc1`, the half-maximal activity concentration (AC50) is 43.3 µM (active) and 34.9 µM (active).
As for `CCCN(CCC)c1c([N+](=O)[O-])cc(C(F)(F)F)c(N)c1[N+](=O)[O-]`, the compound was classed as inactive.
As to `CCOC(=O)NCCOc1ccc(Oc2ccccc2)cc1`, the compound was called inactive.
`CCCCOC(=O)C(C)Oc1ccc(Oc2ccc(C(F)(F)F)cn2)cc1` (stereo not drawn): the compound was called inactive.
`Cc1nn(C)c(Oc2ccccc2)c1C=NOCc1ccc(C(=O)OC(C)(C)C)cc1`: the compound was classed as inactive.
Consider `C#CCOC(=O)[C@@H](C)Oc1ccc(Oc2ncc(Cl)cc2F)cc1`, for which the compound was called inactive.
Take `CC1(C)C(C=C(Cl)Cl)C1C(=O)OCc1cccc(Oc2ccccc2)c1` (stereo not drawn): the result was inactive.
For `CCCCCOC(=O)COc1cc(N2C(=O)C3=C(CCCC3)C2=O)c(F)cc1Cl`, the outcome was inactive.
With `CCC(C)OC(=O)N1CCCCC1CCO` (stereo not drawn), the call was inactive.
Consider `O=C(O)c1ccccc1`, for which the call was inactive.
Still for that read-out and setting: to `O=C(c1ccc(O)cc1O)c1ccc(O)cc1O` belongs “inactive”; to `CC(C)CCCCCCc1ccc(O)cc1`, “inactive”.
Turning to `C[C@]12C[C@H](O)[C@H]3[C@@H](CCC4=CC(=O)CC[C@@]43C)[C@@H]1CC[C@@H]2C(=O)CO`, the call was inactive.
`S=C([S-])NCCNC(=S)[S-].[Mn+2]`: the compound was classed as inactive.
As to `S=C(S)NCCNC(=S)S.[Mn+2].[S-]C([S-])=NCCN=C([S-])[S-].[Zn+2]`, the call was inactive.
Consider `COCCO`, for which the outcome was inactive.
`O=C(O)C1(C(=O)Nc2ccc(Cl)cc2Cl)CC1`: the AC50 is 41.9 µM (active).
`CCCCC(CC)CN1C(=O)C2C3C=CC(C3)C2C1=O` (stereo not drawn): the compound was called inactive.
On to `CCCCOCCOCCOCc1cc2c(cc1CCC)OCO2`, for which the AC50 is 26.2 µM (active).
In the case of `CCOC(=O)C(C)Oc1ccc(Oc2nc3ccc(Cl)cc3o2)cc1` (stereo not drawn), the compound was classed as inactive.
With `CC(=O)[C@H]1CC[C@H]2[C@@H]3CCC4=CC(=O)CC[C@]4(C)[C@H]3CC[C@]12C`, the outcome was inactive.
On to `CCSC(=O)N(CC(C)C)CC(C)C`, for which the outcome was inactive.
`CCN(Cc1c(F)cccc1Cl)c1c([N+](=O)[O-])cc(C(F)(F)F)cc1[N+](=O)[O-]`: the outcome was inactive.
Regarding `CCOC(=O)C(C)Oc1ccc(Oc2cnc3cc(Cl)ccc3n2)cc1` (stereo not drawn), the outcome was inactive.

A short description of another assay: Tanguay_ZF_120hpf_BRAI_legacy: (Legacy) Oregon State University Tanguay Lab 120 Hour Post-fertilization zebrafish Assay for Brain Malformation (AID 2283641). An outline of the steps: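 Static exposure of staged wild-type embryos until 120 hpf, kept at 28C with light excluded and final DMSO of 0.64% (vol/vol). Presence or absence of brain malformation was noted under brightfield; mortality precluded scoring.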
For the compound `CCN(CC)C(=O)c1cccc(C)c1`, the outcome was inactive.
For `N#CSCSc1nc2ccccc2s1`, the compound was called inactive.
Consider `COc1c(Cl)ccc(Cl)c1C(=O)O`, for which the compound was classed as inactive.
For `O=C(c1ccccc1)C1CCCCC1`, the compound was called inactive.
As to `CCNc1nc(N)nc(Cl)n1`, the compound was called inactive.
On to `CC(C)(c1ccc(O)cc1)c1ccc(O)cc1`, for which the AC50 is 41.6 µM (active) and 39.4 µM (active); the compound was classed as inactive.
On to `CCCN(CCC)c1c([N+](=O)[O-])cc(C(F)(F)F)c(N)c1[N+](=O)[O-]`, for which the result was inactive.
On to `CCOC(=O)NCCOc1ccc(Oc2ccccc2)cc1`, for which the compound was classed as inactive.
For `Cc1nn(C)c(Oc2ccccc2)c1C=NOCc1ccc(C(=O)OC(C)(C)C)cc1`, the call was inactive.
Take `CC1(C)C(C=C(Cl)Cl)C1C(=O)OCc1cccc(Oc2ccccc2)c1` (stereo not drawn): the compound was called inactive.
For the compound `CCCCCOC(=O)COc1cc(N2C(=O)C3=C(CCCC3)C2=O)c(F)cc1Cl`, the compound was classed as inactive.
As to `CCC(C)OC(=O)N1CCCCC1CCO` (stereo not drawn), the compound was called inactive.
As for `O=C(O)c1ccccc1`, the compound was called inactive.
With `O=C(c1ccc(O)cc1O)c1ccc(O)cc1O`, the compound was called inactive.
On the same count and under the same terms, to `CC(C)CCCCCCc1ccc(O)cc1` belongs “inactive”.
As to `S=C([S-])NCCNC(=S)[S-].[Mn+2]`, the result was inactive.
For the compound `S=C(S)NCCNC(=S)S.[Mn+2].[S-]C([S-])=NCCN=C([S-])[S-].[Zn+2]`, the compound was called inactive.
Turning to `O=C(O)C1(C(=O)Nc2ccc(Cl)cc2Cl)CC1`, the compound was classed as inactive.
On to `CCCCC(CC)CN1C(=O)C2C3C=CC(C3)C2C1=O` (stereo not drawn), for which the outcome was inactive.
Consider `CCCCOCCOCCOCc1cc2c(cc1CCC)OCO2`, for which the compound was classed as inactive.
On to `CCOC(=O)C(C)Oc1ccc(Oc2nc3ccc(Cl)cc3o2)cc1` (stereo not drawn), for which the call was inactive.
With `CC(=O)[C@H]1CC[C@H]2[C@@H]3CCC4=CC(=O)CC[C@]4(C)[C@H]3CC[C@]12C`, the result was inactive.
With `CCSC(=O)N(CC(C)C)CC(C)C`, the outcome was inactive.
On the same count and under the same terms, as for `CCOC(=O)C(C)Oc1ccc(Oc2cnc3cc(Cl)ccc3n2)cc1` (stereo not drawn), the entry is “inactive”.

For the origin of these results see PubChem BioAssay (EPA / NIEHS).
